Inconclusive results are not listed. A call without a number means that no potency is given here. Calls of active or inactive are those of the source. Calls follow the shape of the full dose curve.

The experiment in a line: qHTS assay to identify small molecule agonists or antagonists of the thyroid stimulating hormone receptor (TSHR) signaling pathway - wild type cell line counter screen (AID 1259384). Particulars: HEK293 wild type, cAMP HTRF counter-screen; series mostly up to 92.4 µM. The text has this:
U.S. Tox21 Program National Center for Advancing Translational Sciences [NCATS] NIH Chemical Genomics Center [NCGC] U.S. Environmental Protection Agency [EPA] National Institutes of Environmental Health Sciences [NIEHS] National Toxicology Program [NTP] U.S. Food and Drug Administration [FDA] Tox21 Assay Overview: TSHR is the receptor for thyrotropin (thyroid stimulating hormone or TSH), a member of the glycoprotein hormone family. TSH is released by the anterior pituitary gland and is the main regulator of thyroid gland growth and development. Upon binding circulating thyrotropin, a G-protein signal cascade activates adenylyl cyclase and […] cAMP concentration is increased. cAMP is a key second messenger involved extensively in cellular signal transduction pathways associated with the majority of G-protein coupled receptors (GPCRs). The activation of these GPCRs by neurotransmitters, lipids, nucleotides, peptides and hormones results in the activation or the inhibition of plasma membrane-bound adenylate cyclase through heterotrimeric G-proteins. A cell-based TSHR-Hek293 assay can be used to identify TSHR agonists. To eliminate the false positive compounds identified from screening a cell-based TSHR-Hek293 cell line, cAMP assay in a wild type Hek293 cells was used as a counter screening.
Tox21 Assay Protocol Summary: Hek293 cells (wild type) were dispensed at 800 cells/4 uL/well in 1536-well white plates using a Multidrop dispenser. After the assay plates were incubated at a 37 C/5% CO2 incubator for 18 hrs, 23 nL of compounds dissolved in DMSO, positive controls or DMSO only was transferred to the assay plate by a pin tool, followed by 1 ul medium containing Ro20-1724. After 30 min of incubation at room temperature, 2.5 ul/well of cAMP-d2 and 2.5 ul/well of anti-cAMP-cryptate were added respectively into the assay plates using a Flying Reagent Dispenser. The plates were incubated at room temperature for 1 hr. The fluorescence intensity in the plates was measured using an Envision plate reader. Each test compound was measured at 15 concentrations and in triplicates.
For orientation: In qHTS, concentration-response curves come from the screen itself.
Take `NC1=NC(=O)C(c2ccccc2)O1` (stereo not given): the Potency entry is “inactive”.
For the compound `CC(Cl)(Cl)[N+](=O)[O-]`, the Potency result was “inactive”.
In the case of `CSc1nc(N=[N+]=[N-])nc(NC(C)C)n1` it was “inactive”; in that of `CC(C)CC#N`, “inactive”.
Regarding `Cc1nnc2n1-c1sc(CCC(=O)N3CCOCC3)cc1C(c1ccccc1Cl)=NC2`, the Potency result was “inactive”.
On to `C#CCN1C(=O)COc2cc(F)c(N3C(=O)C4=C(CCCC4)C3=O)cc21`, for which the Potency entry was “inactive”.
In the case of `CC1(C)COP(Oc2ccccc2)OC1` it was “inactive”; in that of `CC(C)[N+](=O)[O-]`, “inactive”.
`Cc1cc(C)c(C(=O)P(=O)(C(=O)c2c(C)cc(C)cc2C)c2ccccc2)c(C)c1`: the Potency entry is “inactive”.
As to `CCOP(=S)(OCC)Oc1nc(Cl)n(C(C)C)n1`, the Potency entry is “inactive”.
Turning to `NC(=O)c1cc([N+](=O)[O-])cc([N+](=O)[O-])c1`, the Potency entry was “inactive”.
Next, `O=P(O)(Oc1ccccc1)Oc1ccccc1`: “inactive”; `O=S(=O)(O)C(F)(F)C(F)(F)C(F)(F)C(F)(F)C(F)(F)C(F)(F)F`: “inactive”.
For the compound `CCOP(=S)(OCC)Oc1ncn(-c2ccccc2)n1`, the Potency result was “inactive”.
For the compound `CCCSP(=S)(OCC)Oc1ccc(Cl)cc1Cl` (stereo not given), the Potency result was “inactive”.
Consider `CCS(=O)(=O)CCSP(=O)(OC)OC`, for which the Potency result was “inactive”.
Turning to `CCCSP(=O)(OCC)Oc1ccc(Br)cc1Cl` (stereo not given), the Potency result is “inactive”.
`COc1cc(OC)nc(NC(=O)NS(=O)(=O)c2ncccc2C(=O)N(C)C)n1`: the Potency result was “inactive”.
Next, `CCS(=O)(=O)C(C)(C)S(=O)(=O)CC`: “inactive”; `CCC(C)(C)c1cc(-n2nc3ccccc3n2)c(O)c(C(C)(C)CC)c1`: “inactive”.
Regarding `C[C@@H]1CN(C2CCC(C#N)(c3ccc(F)cc3)CC2)CC[C@]1(C(=O)O)c1ccccc1` (stereo not given in full), the Potency entry is “inactive”.
As for `COP(N)(=S)Oc1ccccc1C(=O)OC(C)C` (stereo not given), the Potency result was “inactive”.
`CN1CCC(O)(c2ccc(F)cc2)C(C(=O)c2ccc(F)cc2)C1` (stereo not given): the Potency result was “inactive”.
Regarding `CCC(C)n1c(=O)[nH]c(C)c(Br)c1=O` (stereo not given), the Potency entry is “inactive”.
Take `COC(=O)C(C)Oc1ccc(Oc2ccc(Cl)cc2Cl)cc1` (stereo not given): the Potency result was “inactive”.
Consider `OCCSCSCCO`, for which the Potency result was “inactive”.
Take `O=C(O)c1cccc(Cl)c1`: the Potency result was “inactive”.
With `ClC(Br)Br`, the Potency result was “inactive”.
As for `C[N+](=O)[O-]`, the Potency entry was “inactive”.
Turning to `C[C@]12CC[C@H]3[C@@H](CCC4=CC(=O)CC[C@@]43C)[C@@H]1CC[C@@H]2C(=O)O`, the Potency result is “inactive”.
In the case of `CCC#N`, the Potency result is “inactive”.
`CCC/C(=N\OCC)C1=C(O)CC(CC(C)SCC)CC1=O` (stereo not given): the Potency entry was “inactive”.
Next, `COc1cccc(C(=O)NN(C(=O)c2cc(C)cc(C)c2)C(C)(C)C)c1C`: “inactive”.
Next, `c1cc2c(c(N3CCNCC3)c1)OCCO2`: “inactive”; `CN1CCC(N(Cc2ccccc2)c2ccccc2)CC1`: “inactive”; `COc1cc(OC)nc(Sc2cccc(Cl)c2C(=O)O)n1`: “inactive”.
In the case of `BrCCCCCCBr`, the Potency entry was “inactive”.
Regarding `CC1=C(C(=O)Nc2ccccc2)S(=O)(=O)CCO1`, the Potency result is “inactive”.
Take `Clc1cccc(N2CCNCC2)c1`: the Potency result is “inactive”.
Turning to `O=[N+]([O-])c1cccc2c([N+](=O)[O-])cccc12`, the Potency entry is “inactive”.

Source of the values: PubChem BioAssay (Tox21).
